{"source": "ChEMBL document CHEMBL1201862", "about": "“PubChem BioAssay data set” (2004)", "note": "The whole screen tested about 400,000 compounds, of which about 2,100 (0.53%) were called active. Roughly 14% stayed inconclusive and do not appear here. The rule behind the calls is not given here. Many of the other results were omitted from the sample, so actives are more common in it than they were.", "data": [{"target": "Ataxin-2 (Homo sapiens) (UniProt Q99700)", "sequence (Q99700 whole entry)": "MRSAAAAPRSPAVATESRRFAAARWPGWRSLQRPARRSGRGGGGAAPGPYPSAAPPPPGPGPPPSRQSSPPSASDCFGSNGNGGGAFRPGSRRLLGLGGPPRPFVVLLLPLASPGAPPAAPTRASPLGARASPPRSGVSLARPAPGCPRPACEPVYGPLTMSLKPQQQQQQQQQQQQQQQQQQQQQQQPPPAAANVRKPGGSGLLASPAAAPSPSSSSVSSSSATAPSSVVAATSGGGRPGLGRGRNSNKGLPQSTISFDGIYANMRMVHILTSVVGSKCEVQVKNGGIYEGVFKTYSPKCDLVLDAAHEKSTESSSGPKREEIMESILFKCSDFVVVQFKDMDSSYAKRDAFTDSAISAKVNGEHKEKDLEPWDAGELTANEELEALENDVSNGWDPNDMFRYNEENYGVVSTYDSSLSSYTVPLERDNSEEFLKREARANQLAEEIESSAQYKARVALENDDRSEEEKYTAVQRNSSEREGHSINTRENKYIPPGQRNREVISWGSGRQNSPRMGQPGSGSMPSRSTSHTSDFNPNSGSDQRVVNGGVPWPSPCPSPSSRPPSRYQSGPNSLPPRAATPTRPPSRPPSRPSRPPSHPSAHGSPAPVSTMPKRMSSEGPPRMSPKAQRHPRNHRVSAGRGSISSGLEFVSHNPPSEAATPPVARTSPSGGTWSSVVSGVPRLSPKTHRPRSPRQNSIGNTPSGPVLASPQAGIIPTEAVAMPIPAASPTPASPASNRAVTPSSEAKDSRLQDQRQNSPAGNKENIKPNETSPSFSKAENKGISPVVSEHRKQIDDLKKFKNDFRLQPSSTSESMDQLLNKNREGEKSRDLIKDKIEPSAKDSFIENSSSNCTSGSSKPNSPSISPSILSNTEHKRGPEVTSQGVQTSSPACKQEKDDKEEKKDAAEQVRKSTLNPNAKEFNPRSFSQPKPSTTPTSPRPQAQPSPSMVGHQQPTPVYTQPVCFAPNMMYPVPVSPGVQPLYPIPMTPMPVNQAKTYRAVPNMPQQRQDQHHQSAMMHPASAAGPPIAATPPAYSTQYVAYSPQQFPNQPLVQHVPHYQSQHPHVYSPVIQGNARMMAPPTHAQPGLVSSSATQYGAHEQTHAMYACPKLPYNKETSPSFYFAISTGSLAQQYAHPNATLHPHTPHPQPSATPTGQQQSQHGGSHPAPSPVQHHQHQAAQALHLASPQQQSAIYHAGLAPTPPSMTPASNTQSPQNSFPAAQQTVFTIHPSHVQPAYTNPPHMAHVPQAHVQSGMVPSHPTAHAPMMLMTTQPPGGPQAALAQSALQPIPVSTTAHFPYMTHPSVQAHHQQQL", "test": "qHTS for Inhibitors of ATXN expression.", "type": "functional", "values": [{"smiles": "CNc1ccc2c3c(cccc13)C(=O)N(C)C2=O", "Potency": "inactive"}, {"smiles": "O=C(CSc1nc(C2CCCCC2)nc2ccccc12)NCc1ccc2c(c1)OCO2", "Potency": "inactive"}, {"smiles": "COc1cccc(CNC(=O)Cc2csc(Nc3nc(S)nc4ccccc34)n2)c1", "Potency": "inactive"}, {"smiles": "Cc1ccc2nc3c(cc(C(=O)NCCc4ccccc4)c(=N)n3CC3CCCO3)c(=O)n2c1", "note": "(stereo not drawn)", "Potency": "inactive"}, {"smiles": "O=[N+]([O-])c1ccc(C2NS(=O)(=O)N=C3CCCCCN32)cc1", "note": "(stereo not drawn)", "Potency": "inactive"}, {"smiles": "COc1cc(C(=O)OCC(=O)Nc2ccc(S(=O)(=O)NC3=NCCCCC3)cc2)cc(OC)c1OC", "Potency": "inactive"}, {"smiles": "Cc1cc2c(cc1C)N(C(=O)CCl)CCN2C(=O)CCl", "Potency": "35.5 µM (active)"}, {"smiles": "O=C1NC[C@@H](Cc2cccc3ccccc23)N(CCc2cc(C(F)(F)F)cc(C(F)(F)F)c2)C1=O", "Potency": "31.6 µM (active)"}, {"smiles": "O=C(NCC1CCCCC1)c1ccc(Cl)c(S(=O)(=O)N2CCOCC2)c1", "Potency": "inactive"}, {"smiles": "O=C(CCNC(=O)c1ccccc1)Nc1nc2ccccc2s1", "Potency": "inactive"}, {"smiles": "COc1cc(/C=C2/NC(=O)N(Cc3ccccc3F)C2=O)ccc1O", "Potency": "inactive"}, {"smiles": "CC(C)(C)c1cc2ncnc(N3CCCCC3)c2s1", "Potency": "inactive"}, {"smiles": "CCCn1c(=N)c(C(=O)NCc2cccnc2)cc2c(=O)n3ccccc3nc21", "Potency": "inactive"}, {"smiles": "COc1ccc(/C=C/C(=O)c2ccccc2)cc1Cn1nnc2ccccc21", "Potency": "39.8 µM (active)"}, {"smiles": "Nc1cccc(Oc2c(F)c(F)c(Oc3cccc(N)c3)c(F)c2F)c1", "Potency": "inactive"}, {"smiles": "CCCCN1C(=O)C(O)(CC(=O)c2ccc(C)cc2C)c2cc(Br)ccc21", "note": "(stereo not drawn)", "Potency": "31.6 µM (active)"}, {"smiles": "CN(NC(=O)COc1ccccc1)C1=NS(=O)(=O)c2ccccc21", "Potency": "inactive"}, {"smiles": "CC(=O)n1cc(C(C[N+](=O)[O-])SCCN)c2ccccc21", "note": "(stereo not drawn)", "Potency": "22.4 µM (active)"}, {"smiles": "C=CCn1c(N)c(C(=O)NCC2CCCO2)c2nc3ccccc3nc21", "note": "(stereo not drawn)", "Potency": "inactive"}, {"smiles": "COc1ccc(NS(=O)(=O)c2cc3c(cc2C)N(C)CCO3)c(OC)c1", "Potency": "inactive"}, {"smiles": "CNC(=S)N/N=C(\\C)c1ccc2c(c1)OCO2", "Potency": "44.7 µM (active)"}, {"smiles": "Cn1c(SC2=CS(=O)(=O)c3ccccc32)nc2ccccc21", "Potency": "15.8 µM (active)"}, {"smiles": "O=C(c1cnn(-c2ccccc2)c1)c1cc(F)ccc1O", "Potency": "inactive"}, {"smiles": "Cc1ccc(S(=O)(=O)N2CCN(C(=O)CN3C(=O)c4ccc([N+](=O)[O-])cc4C3=O)CC2)cc1C", "Potency": "inactive"}, {"smiles": "CCOC(=O)c1[nH]c2ccc(Cl)cc2c1NC(=O)/C=C/c1ccc2c(c1)OCO2", "Potency": "44.7 µM (active)"}, {"smiles": "N#Cc1cccc(CN2CCCN(Cc3ccc(F)cc3)S2(=O)=O)c1", "Potency": "inactive"}, {"smiles": "Cc1ccc(-c2nn(-c3ccccc3)cc2/C=C(\\C#N)c2cccc(C#N)c2)o1", "Potency": "inactive"}, {"smiles": "COc1ccc(Cc2c(-c3ccco3)nc3ccc(Br)cn23)c(C)c1", "Potency": "20 µM (active)"}, {"smiles": "CC(=O)Nc1ccc(C2CC(c3ccc(Cl)cc3)=NN2c2ccccc2)cc1", "note": "(stereo not drawn)", "Potency": "inactive"}, {"smiles": "CCS(=O)(=O)Nc1cc2c3c(c1)CCC(=O)N3CCC2", "Potency": "inactive"}, {"smiles": "COCCCNC(=S)N/N=C/c1ccc2c(c1)OCO2", "Potency": "inactive"}, {"smiles": "CCN(C(=O)c1cc2c(=O)n3ccccc3nc2s1)C1CCCCC1", "Potency": "inactive"}, {"smiles": "CCNc1nc2nc3ccc(C)cn3c(=O)c2cc1C(=O)NCC1CCCO1", "note": "(stereo not drawn)", "Potency": "inactive"}, {"smiles": "CC1(C)C=Cc2c(c3c(c4c(=O)c(-c5ccc(O)cc5)coc24)OC(C)(C)CC3)O1", "Potency": "35.5 µM (active)"}, {"smiles": "CCOC(=O)C(CC)Sc1ccc2nnc(-c3cccnc3)n2n1", "note": "(stereo not drawn)", "Potency": "inactive"}, {"smiles": "COC(=O)c1ccc(/C=N/Nc2nc(C)c(C)s2)cc1", "Potency": "inactive"}, {"smiles": "C[N+]1(CN2C(=O)C3C4C=CC(C4)C3C2=O)CCCCC1", "note": "(stereo not drawn)", "Potency": "inactive"}, {"smiles": "CC(=O)c1ccc(/N=c2\\scc(C)n2C(C)C)cc1", "Potency": "inactive"}, {"smiles": "COc1ccc(-c2cc(C(=O)NC3=NCCS3)c3ccccc3n2)cc1OC", "Potency": "inactive"}, {"smiles": "Cc1cccc(C2=NN(c3ccccc3)[C@H](CO)[C@H]2c2ccccc2)c1", "Potency": "inactive"}, {"smiles": "O=C(/C=C/Nc1ccc(S(=O)(=O)Nc2ncccn2)cc1)c1ccc(Cl)c(Cl)c1", "Potency": "inactive"}, {"smiles": "O=C(NCCCN1CCCCC1)c1[nH]c2ccccc2c1Sc1ccc(Cl)cc1", "Potency": "39.8 µM (active)"}, {"smiles": "CCCSc1nsc(NC(=O)Nc2ccc(F)cc2F)n1", "Potency": "31.6 µM (active)"}, {"smiles": "Cc1cc(C(=O)N/N=C/c2cc(Br)cc(Br)c2OC(=O)c2cccc(F)c2)[nH]n1", "Potency": "inactive"}, {"smiles": "COc1ccc(NC(=O)CCC(=O)NCc2ccco2)c([N+](=O)[O-])c1", "Potency": "inactive"}, {"smiles": "CC(=O)Nc1ccc2c(=O)n(-c3ccccc3)sc2c1", "Potency": "25.1 µM (active)"}, {"smiles": "N=C(NOC(=O)c1cnn(-c2ccccc2)c1C(F)(F)F)c1cc(C(F)(F)F)cc(C(F)(F)F)c1", "Potency": "inactive"}, {"smiles": "CCOC(=O)C1(C)C(=O)CC2c3nc4ccccc4cc3CN2C1=O", "note": "(stereo not drawn)", "Potency": "inactive"}]}]}
